Hits are enriched below; roughly 6.9% of the tested compounds scored in any of these assays.
HCV NS3h FP = hepatitis C NS3 helicase inhibition, primary screen; NS3h Cy5-dT15 DNA binding, fluorescence polarization; inhibition, % at 100 µM; 16,000 tested, 1.6% active; AID 687043;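 active = inhibition above the average over every tested compound plus 3 SD, cut at about 40% in these data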
Cy5 interf NS3h = counter-screen for HCV NS3 helicase inhibitors: fluorescence interference; Cy5-dT15 DNA with NS3h; actives lie on both sides; signal over control mean, under 1 quenches; fluorescence interference ratio at 100 µM; 16,000 tested, 6% active; AID 720488;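 active = compound fluorescence over control fluorescence at most 0.8, a quencher, or at least a set upper limit, an enhancer; inactive = ratio between 0.8 and the set upper limit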
Numbers stand for hits; n = inactive.

SMILES	HCV NS3h FP	Cy5 interf NS3h
Cc1cccc(N2C(=O)c3ccc(Oc4cccc([N+](=O)[O-])c4)cc3C2=O)c1C	n	n
COc1ccc(NC(=O)/C=C/c2ccccc2Cl)c([N+](=O)[O-])c1	n	n
CC(=O)N1CCN=C1Nc1c(Cl)cccc1Cl	n	0.6
O=[N+]([O-])c1ccc(N2CCN(S(=O)(=O)Cc3ccccc3)CC2)c(Cl)c1	n	0.743
CC(C)Oc1ccc(/C=C(/NC(=O)c2ccccc2)C(=O)NCCCO)cc1	n	n
O=C(NCC1CCCO1)c1cc2n(n1)C(C(F)(F)F)CC(c1cccs1)N2 (stereo unspecified)	n	n
Clc1cccc(Nc2nc3c(s2)CCCC3)c1	n	0.76
C=CCOc1ccc(/C=C2/C(=O)N(c3ccccc3)N=C2C)cc1OCC	n	n
O=C(NCCOc1ccc(F)cc1)c1cccc2ccccc12	n	n
COc1cc(Br)c(C2C3=C(CC(C)(C)CC3=O)OC3=C2C(=O)CC(C)(C)C3)cc1OC	n	0.77
Cc1cc(=O)n2[nH]c(-c3cccc(F)c3)cc2n1	n	n
O=C(Nc1ccc2c(c1)C(=O)OC2)NC1CCCCC1	n	1.4
CCOc1ccccc1OCCCOc1ccccc1OCC	n	n
Cc1ccc(CNC(=O)C(=O)NCc2ccncc2)cc1	n	n
COc1cc(/C=C2\NC(=S)NC2=O)c([N+](=O)[O-])cc1OC	n	0.51
CCOc1ccc(NC(=O)c2ccc(S(=O)(=O)N(C)C)cc2)c([N+](=O)[O-])c1	n	0.57
COc1cc(C=O)c(Br)cc1OCc1ccc(F)cc1	n	n
COc1ccccc1C(=O)Nc1ccc(-c2cc3ccccc3oc2=O)cc1	n	0.76
CC(/C=N\N1CCN(Cc2ccc(C)cc2)CC1)=C\c1ccco1	n	n
COc1ccc(C(=O)OCCCN2C(=O)c3ccccc3C2=O)cc1	n	0.62
O=C1NC(=Nc2cccnc2)S/C1=C\c1cccc(F)c1	n	0.8
COc1cc(C(=S)N2CCOCC2)ccc1OC(C)=O	n	n
CCC(C(=O)Nc1ccccc1I)c1ccccc1 (stereo unspecified)	n	n
O=C(Nc1ccccc1C(=O)Nc1ccc(Cl)cc1)c1ccc([N+](=O)[O-])cc1	n	n
COc1ccc(OC)c(NC(=O)/C(=C/c2ccccc2)c2ccccc2)c1	n	0.61
SMILES	HCV NS3h FP	Cy5 interf NS3h
CCOC(=O)Cc1cc(-c2ccc([N+](=O)[O-])cc2)nc2ccc3ccccc3c12	n	n
Cc1nc2ccccc2n1S(=O)(=O)c1ccc(Br)cc1	n	n
O=C(/C=C/c1cccc(C(F)(F)F)c1)Nc1cccc2ncccc12	n	n
C=CCNC(=S)NC(=O)/C=C/c1ccccc1	n	n
O=C(Nc1ccc(-c2nc3ccccc3s2)cc1)c1cccc(C(F)(F)F)c1	n	n
C/C(Nc1ccc2c(c1)OCO2)=C(/C#N)C(N)=O	n	n
COc1ccc(CCNC(=O)C(=O)Nc2ccc(Cl)c(Cl)c2)cc1OC	n	n
O=C(Nc1ccc(S(=O)(=O)Nc2ncccn2)cc1)c1cccc(Br)c1	n	n
Cc1ccc(C(O)=C2C(=O)C(=O)N(c3nncs3)C2c2cccc(Cl)c2)cc1 (stereo unspecified)	n	n
CCC1(C)Cc2c(sc3nc(=S)[nH]c(N)c23)CO1 (stereo unspecified)	n	n
COc1cccc(C(=O)Nc2ccc(-c3cnc(-c4ccc(NC(=O)c5cccc(OC)c5)cc4)nc3)cc2)c1	n	n
CCOc1ccc(NC(=O)C(=O)Nc2cccc(C(F)(F)F)c2)cc1	n	n
Cc1nc2cc(Nc3nnc(-c4ccc(Cl)cc4)c4ccccc34)ccc2n1C	n	0.67
COc1ccc(C2=C/C(=C/c3ccc([N+](=O)[O-])cc3)C(=O)O2)c(OC)c1	n	0.668
Cc1ccc(C(=O)N/C(=C/c2cccnc2)c2nc3ccccc3[nH]2)cc1	n	0.8
CCCS(=O)(=O)c1c(S(=O)(=O)CCC)c2ccccn2c1C(=O)c1ccc([N+](=O)[O-])cc1	n	n
O=C(NCCCN1CCOCC1)c1cccc(Cl)c1	n	0.75
CC(C)CCNC(=O)C(=O)NCc1ccc(Cl)cc1	n	n
O=C(NCc1ccccc1)c1ccccc1Cl	n	0.787
CCc1ccccc1N(CC(=O)Nc1ccc(OC)cc1)S(C)(=O)=O	n	n
Cc1cc(/C=C2\C(=O)NC(=S)N(c3ccccc3)C2=O)c(C)n1-c1cccnc1	n	1.2
CCn1c(-c2ccc([N+](=O)[O-])cc2)n[nH]c1=S	n	n

Screens: PubChem BioAssay, Milwaukee Institute for Drug Discovery
